Reference: PubChem BioAssay (NCATS)
Records with an inconclusive call do not appear. A number with no mark means an inactive call. The source made the active and inactive calls. Unless noted, calls come from the whole dose curve; as a rule, active = well fitted inhibition curve with a large enough effect in the repeat runs; inconclusive = weak or mixed curves; inactive = flat fitted curve, though single readings scatter.

Test system: not listed separately
Test: A High-Content qHTS Against Drug Library for the Identification of Small Molecules that Inhibit DYT1 Early Onset Primary Dystonia-Associated Cell Pathology (AID 1645839; calls by dose curve)
Conditions: HEK293 Flp-In EGFP-delE TorsinA, punctate imaging, 48 h; series mostly up to 91.7 µM; % pathology change, negative = correction: at the top concentration
In short: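 Induced EGFP-delE TorsinA cells are imaged after 48 h of compound treatment. Punctate fusion-protein distribution gives the %pathology value, while nuclei counts flag toxicity. Wild-type EGFP-hTOR1A cells define the normal pattern.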

| Compound | % pathology change, negative = correction |
| --- | --- |
| C=CCC1=C(C)C(OC(=O)C2C(C=C(C)C)C2(C)C)CC1=O (stereo not drawn) | -23.3% |
| OCCCBr | 20.1% |
| CC(C)(C)NC[C@H](O)c1ccc(O)cc1Cl | 19.4% [at 46.1 µM] |
| CCCCC(CC)COC(=O)c1ccccc1C(=O)OCC(CC)CCCC (stereo not drawn) | 10.9% |
| CCOP(=O)(NC(C)C)Oc1ccc(SC)c(C)c1 (stereo not drawn) | -8.21% |
| CCOCCOC(C)=O | 12.8% |
| O=C(O)CCCOc1ccc(Cl)cc1Cl | -13.6% |
| c1cc2ccc3cccc4ccc(c1)c2c34 | 16.5% [at 104 µM] |
| COCCOCCO | 17.1% |

Target: Cytochrome P450 2D6 (Homo sapiens) (UniProt P10635)
Test: Cytochrome P450 family 2 subfamily D member 6 (CYP2D6) small molecule antagonists: luciferase biochemical (cell-free) qHTS assay (AID 1645840); note: nearly all actives have a fitted effect of over 55% in size; note: potency is the fitted concentration of half-maximal effect; for activity change, negative = inhibition: % is set by controls: 0 for no effect and ±100 for the full control effect
Conditions: P450-Glo CYP2D6 enzyme, luciferin luminescence, 1 h; series mostly up to 57.4 µM; activity change, negative = inhibition: at the top concentration
In short: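 P450-Glo CYP2D6 system: proluciferin substrate converted by enzyme to luciferin, read by luminescence proportional to activity. Enzyme-substrate mix with compound 10 min at room temperature, then NADPH regeneration 1 h before detection reagent.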

Chain of Cytochrome P450 2D6 (Homo sapiens) (P10635 whole entry, looked up): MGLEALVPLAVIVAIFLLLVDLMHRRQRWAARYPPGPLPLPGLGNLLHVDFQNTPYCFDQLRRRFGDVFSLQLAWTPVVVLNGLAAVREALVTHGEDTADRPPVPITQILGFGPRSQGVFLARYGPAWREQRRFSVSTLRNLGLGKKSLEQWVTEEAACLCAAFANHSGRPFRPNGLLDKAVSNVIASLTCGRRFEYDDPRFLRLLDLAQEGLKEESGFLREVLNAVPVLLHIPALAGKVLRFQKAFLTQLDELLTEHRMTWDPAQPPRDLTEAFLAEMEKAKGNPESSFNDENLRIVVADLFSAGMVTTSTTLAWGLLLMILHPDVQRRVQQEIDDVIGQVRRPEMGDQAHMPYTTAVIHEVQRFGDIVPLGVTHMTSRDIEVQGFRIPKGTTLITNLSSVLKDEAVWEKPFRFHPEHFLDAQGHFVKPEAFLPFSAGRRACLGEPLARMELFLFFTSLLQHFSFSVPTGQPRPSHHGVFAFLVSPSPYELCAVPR

| Compound | Potency | activity change, negative = inhibition |
| --- | --- | --- |
| C=CCC1=C(C)C(OC(=O)C2C(C=C(C)C)C2(C)C)CC1=O (stereo not drawn) | 23.8 µM (active) | – |
| OCCCBr | – | 10.9% [at 115 µM] |
| CC(C)(C)NC[C@H](O)c1ccc(O)cc1Cl | – | -18.7% |
| CCCCC(CC)COC(=O)c1ccccc1C(=O)OCC(CC)CCCC (stereo not drawn) | – | 6.05% [at 115 µM] |
| CCOP(=O)(NC(C)C)Oc1ccc(SC)c(C)c1 (stereo not drawn) | 3.88 µM (active) | – |
| CCOCCOC(C)=O | inactive | – |
| O=C(O)CCCOc1ccc(Cl)cc1Cl | – | 7.48% [at 115 µM] |
| c1cc2ccc3cccc4ccc(c1)c2c34 | – | 7.69% [at 115 µM] |
| COCCOCCO | – | -3.21% [at 115 µM] |
